Experimental data reported in the supplement of paper PMC11732987, “Enantioselective OTUD7B fragment discovery through chemoproteomics screening and high-throughput optimisation” (Communications Chemistry, 2025).

What was measured:
Experiment in all cases: log2 ratio of Biotin-Ahx-Ub-VS probe labelling (fragment/DMSO); higher = less target engagement (more negative = stronger competition), active = hit call of the paper (q ≤ 0.05, log2 ratio ≤ -1)
Settings in all cases: compound concentration: 200 uM; treatment time: 3 h
USP34 = USP34 (UniProt Q70CQ2)
Outline: (§1)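 Labelled DUBs from HEK293T lysate were NeutrAvidin-enriched, digested with LysC and trypsin, and run by diaPASEF LC-MS/MS. Before that, each 495 µg sample in Tris/CHAPS/IGEPAL buffer with protease inhibitors was treated in triplicate with fragment at 200 µM or vehicle for 3 h, then with Biotin-Ahx-Ub-VS at 0.5 µM final for 1 h. Values are average log2 ratios of fragment over vehicle by unpaired t-test, based on global-median-normalised Spectronaut label-free quantities from proteins with ≥2 unique peptides.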

USP36 = target: T1, USP36 (UniProt Q9P275)
T1 sequence (whole entry): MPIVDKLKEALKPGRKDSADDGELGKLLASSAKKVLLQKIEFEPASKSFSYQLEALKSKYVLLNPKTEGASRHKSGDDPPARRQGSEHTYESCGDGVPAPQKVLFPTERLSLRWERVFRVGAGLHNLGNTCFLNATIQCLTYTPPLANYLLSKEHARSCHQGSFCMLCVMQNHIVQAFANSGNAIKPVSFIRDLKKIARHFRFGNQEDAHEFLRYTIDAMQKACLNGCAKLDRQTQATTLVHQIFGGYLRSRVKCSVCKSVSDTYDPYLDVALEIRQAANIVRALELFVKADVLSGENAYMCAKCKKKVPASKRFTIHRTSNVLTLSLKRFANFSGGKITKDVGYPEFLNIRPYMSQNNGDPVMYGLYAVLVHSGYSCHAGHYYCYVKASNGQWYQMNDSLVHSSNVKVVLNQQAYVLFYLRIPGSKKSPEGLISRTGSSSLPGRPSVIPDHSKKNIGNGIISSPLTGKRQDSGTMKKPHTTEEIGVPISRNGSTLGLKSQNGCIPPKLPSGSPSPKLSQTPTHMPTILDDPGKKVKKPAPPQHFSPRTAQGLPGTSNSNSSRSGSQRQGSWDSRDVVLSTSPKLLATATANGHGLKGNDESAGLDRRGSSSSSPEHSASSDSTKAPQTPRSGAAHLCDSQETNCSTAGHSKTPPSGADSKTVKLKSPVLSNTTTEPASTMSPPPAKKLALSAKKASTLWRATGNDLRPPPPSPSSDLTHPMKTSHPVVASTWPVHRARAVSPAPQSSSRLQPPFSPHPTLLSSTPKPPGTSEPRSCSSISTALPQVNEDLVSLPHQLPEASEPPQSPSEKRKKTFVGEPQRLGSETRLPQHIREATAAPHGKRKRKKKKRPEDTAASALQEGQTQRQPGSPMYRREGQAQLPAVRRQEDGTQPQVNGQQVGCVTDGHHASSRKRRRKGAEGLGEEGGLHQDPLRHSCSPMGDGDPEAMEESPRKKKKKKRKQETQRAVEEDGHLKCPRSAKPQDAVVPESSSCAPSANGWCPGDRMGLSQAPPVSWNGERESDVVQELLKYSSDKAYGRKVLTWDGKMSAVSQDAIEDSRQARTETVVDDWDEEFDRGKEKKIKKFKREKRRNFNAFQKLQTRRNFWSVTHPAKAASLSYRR
Outline: as §1

USP38 = target: T2, USP38 (UniProt Q8NB14)
T2 sequence (whole entry): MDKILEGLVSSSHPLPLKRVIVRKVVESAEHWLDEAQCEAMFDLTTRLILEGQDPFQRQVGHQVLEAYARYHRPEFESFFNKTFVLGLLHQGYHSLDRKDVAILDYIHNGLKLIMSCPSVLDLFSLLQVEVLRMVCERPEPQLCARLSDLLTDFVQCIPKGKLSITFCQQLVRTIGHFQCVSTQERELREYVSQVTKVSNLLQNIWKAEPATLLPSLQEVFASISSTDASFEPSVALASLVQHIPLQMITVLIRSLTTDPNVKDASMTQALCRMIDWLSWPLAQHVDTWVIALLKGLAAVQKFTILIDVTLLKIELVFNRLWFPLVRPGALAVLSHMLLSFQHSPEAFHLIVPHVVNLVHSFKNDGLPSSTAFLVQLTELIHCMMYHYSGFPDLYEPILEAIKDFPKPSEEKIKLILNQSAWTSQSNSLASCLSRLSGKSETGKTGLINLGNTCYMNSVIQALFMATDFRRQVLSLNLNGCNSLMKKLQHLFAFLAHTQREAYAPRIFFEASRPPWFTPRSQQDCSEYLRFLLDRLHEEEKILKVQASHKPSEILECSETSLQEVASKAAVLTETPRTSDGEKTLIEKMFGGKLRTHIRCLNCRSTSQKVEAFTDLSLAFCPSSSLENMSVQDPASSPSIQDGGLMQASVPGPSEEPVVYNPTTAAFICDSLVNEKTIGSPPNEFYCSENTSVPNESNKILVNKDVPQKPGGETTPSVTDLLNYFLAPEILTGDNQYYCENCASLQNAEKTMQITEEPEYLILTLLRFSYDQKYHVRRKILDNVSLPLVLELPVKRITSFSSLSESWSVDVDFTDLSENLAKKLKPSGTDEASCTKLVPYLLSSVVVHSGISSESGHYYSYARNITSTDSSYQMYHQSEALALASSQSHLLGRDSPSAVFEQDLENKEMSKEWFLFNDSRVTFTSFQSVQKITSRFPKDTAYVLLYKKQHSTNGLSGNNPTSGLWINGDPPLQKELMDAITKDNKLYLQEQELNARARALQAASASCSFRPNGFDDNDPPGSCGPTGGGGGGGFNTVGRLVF
Outline: as §1

USP39 = target: T3, USP39 (UniProt Q53GS9)
T3 sequence (whole entry): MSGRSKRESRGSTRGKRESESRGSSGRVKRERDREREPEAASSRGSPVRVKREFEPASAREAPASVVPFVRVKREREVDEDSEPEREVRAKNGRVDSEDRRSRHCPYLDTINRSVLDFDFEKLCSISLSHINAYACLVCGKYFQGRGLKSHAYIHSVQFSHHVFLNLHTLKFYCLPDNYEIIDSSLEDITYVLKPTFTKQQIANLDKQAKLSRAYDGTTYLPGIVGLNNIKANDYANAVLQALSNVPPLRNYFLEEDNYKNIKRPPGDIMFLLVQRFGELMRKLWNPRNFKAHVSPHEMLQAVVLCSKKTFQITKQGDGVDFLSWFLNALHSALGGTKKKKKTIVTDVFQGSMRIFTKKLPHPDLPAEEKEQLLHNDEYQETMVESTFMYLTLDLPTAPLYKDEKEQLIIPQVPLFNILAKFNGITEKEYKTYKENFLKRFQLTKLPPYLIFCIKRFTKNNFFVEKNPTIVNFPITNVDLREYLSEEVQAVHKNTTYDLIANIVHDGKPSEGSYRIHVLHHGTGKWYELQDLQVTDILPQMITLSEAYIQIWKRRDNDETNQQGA
Outline: as §1

USP4 = target: T4, USP4 (UniProt Q13107)
T4 sequence (whole entry): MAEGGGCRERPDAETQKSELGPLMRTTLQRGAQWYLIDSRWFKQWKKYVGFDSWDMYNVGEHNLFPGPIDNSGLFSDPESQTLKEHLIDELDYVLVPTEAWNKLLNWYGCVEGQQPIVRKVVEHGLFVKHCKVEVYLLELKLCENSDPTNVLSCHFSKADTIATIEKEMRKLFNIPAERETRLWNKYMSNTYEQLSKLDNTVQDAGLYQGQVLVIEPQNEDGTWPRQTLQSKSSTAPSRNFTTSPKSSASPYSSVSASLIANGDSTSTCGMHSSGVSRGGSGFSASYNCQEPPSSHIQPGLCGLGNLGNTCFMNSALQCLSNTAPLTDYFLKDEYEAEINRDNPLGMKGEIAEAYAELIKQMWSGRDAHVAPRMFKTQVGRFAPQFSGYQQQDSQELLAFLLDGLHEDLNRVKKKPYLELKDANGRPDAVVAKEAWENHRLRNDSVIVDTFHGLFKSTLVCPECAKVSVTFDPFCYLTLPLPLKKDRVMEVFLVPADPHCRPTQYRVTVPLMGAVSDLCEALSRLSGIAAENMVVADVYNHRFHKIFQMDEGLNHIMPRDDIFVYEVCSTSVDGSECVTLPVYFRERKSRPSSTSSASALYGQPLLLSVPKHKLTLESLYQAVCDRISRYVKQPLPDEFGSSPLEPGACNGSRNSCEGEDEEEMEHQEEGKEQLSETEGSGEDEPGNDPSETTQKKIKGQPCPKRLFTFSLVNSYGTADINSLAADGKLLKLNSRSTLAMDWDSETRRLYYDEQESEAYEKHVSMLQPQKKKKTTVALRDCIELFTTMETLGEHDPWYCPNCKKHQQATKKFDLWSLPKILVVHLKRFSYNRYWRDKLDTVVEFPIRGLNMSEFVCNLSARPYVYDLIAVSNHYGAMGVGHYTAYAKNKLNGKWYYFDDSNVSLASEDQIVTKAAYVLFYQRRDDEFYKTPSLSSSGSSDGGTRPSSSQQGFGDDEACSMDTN
Outline: as §1

Measured: log2 ratio of Biotin-Ahx-Ub-VS probe labelling

Sequence of USP34 (Q70CQ2 whole entry, the tested form may be a part): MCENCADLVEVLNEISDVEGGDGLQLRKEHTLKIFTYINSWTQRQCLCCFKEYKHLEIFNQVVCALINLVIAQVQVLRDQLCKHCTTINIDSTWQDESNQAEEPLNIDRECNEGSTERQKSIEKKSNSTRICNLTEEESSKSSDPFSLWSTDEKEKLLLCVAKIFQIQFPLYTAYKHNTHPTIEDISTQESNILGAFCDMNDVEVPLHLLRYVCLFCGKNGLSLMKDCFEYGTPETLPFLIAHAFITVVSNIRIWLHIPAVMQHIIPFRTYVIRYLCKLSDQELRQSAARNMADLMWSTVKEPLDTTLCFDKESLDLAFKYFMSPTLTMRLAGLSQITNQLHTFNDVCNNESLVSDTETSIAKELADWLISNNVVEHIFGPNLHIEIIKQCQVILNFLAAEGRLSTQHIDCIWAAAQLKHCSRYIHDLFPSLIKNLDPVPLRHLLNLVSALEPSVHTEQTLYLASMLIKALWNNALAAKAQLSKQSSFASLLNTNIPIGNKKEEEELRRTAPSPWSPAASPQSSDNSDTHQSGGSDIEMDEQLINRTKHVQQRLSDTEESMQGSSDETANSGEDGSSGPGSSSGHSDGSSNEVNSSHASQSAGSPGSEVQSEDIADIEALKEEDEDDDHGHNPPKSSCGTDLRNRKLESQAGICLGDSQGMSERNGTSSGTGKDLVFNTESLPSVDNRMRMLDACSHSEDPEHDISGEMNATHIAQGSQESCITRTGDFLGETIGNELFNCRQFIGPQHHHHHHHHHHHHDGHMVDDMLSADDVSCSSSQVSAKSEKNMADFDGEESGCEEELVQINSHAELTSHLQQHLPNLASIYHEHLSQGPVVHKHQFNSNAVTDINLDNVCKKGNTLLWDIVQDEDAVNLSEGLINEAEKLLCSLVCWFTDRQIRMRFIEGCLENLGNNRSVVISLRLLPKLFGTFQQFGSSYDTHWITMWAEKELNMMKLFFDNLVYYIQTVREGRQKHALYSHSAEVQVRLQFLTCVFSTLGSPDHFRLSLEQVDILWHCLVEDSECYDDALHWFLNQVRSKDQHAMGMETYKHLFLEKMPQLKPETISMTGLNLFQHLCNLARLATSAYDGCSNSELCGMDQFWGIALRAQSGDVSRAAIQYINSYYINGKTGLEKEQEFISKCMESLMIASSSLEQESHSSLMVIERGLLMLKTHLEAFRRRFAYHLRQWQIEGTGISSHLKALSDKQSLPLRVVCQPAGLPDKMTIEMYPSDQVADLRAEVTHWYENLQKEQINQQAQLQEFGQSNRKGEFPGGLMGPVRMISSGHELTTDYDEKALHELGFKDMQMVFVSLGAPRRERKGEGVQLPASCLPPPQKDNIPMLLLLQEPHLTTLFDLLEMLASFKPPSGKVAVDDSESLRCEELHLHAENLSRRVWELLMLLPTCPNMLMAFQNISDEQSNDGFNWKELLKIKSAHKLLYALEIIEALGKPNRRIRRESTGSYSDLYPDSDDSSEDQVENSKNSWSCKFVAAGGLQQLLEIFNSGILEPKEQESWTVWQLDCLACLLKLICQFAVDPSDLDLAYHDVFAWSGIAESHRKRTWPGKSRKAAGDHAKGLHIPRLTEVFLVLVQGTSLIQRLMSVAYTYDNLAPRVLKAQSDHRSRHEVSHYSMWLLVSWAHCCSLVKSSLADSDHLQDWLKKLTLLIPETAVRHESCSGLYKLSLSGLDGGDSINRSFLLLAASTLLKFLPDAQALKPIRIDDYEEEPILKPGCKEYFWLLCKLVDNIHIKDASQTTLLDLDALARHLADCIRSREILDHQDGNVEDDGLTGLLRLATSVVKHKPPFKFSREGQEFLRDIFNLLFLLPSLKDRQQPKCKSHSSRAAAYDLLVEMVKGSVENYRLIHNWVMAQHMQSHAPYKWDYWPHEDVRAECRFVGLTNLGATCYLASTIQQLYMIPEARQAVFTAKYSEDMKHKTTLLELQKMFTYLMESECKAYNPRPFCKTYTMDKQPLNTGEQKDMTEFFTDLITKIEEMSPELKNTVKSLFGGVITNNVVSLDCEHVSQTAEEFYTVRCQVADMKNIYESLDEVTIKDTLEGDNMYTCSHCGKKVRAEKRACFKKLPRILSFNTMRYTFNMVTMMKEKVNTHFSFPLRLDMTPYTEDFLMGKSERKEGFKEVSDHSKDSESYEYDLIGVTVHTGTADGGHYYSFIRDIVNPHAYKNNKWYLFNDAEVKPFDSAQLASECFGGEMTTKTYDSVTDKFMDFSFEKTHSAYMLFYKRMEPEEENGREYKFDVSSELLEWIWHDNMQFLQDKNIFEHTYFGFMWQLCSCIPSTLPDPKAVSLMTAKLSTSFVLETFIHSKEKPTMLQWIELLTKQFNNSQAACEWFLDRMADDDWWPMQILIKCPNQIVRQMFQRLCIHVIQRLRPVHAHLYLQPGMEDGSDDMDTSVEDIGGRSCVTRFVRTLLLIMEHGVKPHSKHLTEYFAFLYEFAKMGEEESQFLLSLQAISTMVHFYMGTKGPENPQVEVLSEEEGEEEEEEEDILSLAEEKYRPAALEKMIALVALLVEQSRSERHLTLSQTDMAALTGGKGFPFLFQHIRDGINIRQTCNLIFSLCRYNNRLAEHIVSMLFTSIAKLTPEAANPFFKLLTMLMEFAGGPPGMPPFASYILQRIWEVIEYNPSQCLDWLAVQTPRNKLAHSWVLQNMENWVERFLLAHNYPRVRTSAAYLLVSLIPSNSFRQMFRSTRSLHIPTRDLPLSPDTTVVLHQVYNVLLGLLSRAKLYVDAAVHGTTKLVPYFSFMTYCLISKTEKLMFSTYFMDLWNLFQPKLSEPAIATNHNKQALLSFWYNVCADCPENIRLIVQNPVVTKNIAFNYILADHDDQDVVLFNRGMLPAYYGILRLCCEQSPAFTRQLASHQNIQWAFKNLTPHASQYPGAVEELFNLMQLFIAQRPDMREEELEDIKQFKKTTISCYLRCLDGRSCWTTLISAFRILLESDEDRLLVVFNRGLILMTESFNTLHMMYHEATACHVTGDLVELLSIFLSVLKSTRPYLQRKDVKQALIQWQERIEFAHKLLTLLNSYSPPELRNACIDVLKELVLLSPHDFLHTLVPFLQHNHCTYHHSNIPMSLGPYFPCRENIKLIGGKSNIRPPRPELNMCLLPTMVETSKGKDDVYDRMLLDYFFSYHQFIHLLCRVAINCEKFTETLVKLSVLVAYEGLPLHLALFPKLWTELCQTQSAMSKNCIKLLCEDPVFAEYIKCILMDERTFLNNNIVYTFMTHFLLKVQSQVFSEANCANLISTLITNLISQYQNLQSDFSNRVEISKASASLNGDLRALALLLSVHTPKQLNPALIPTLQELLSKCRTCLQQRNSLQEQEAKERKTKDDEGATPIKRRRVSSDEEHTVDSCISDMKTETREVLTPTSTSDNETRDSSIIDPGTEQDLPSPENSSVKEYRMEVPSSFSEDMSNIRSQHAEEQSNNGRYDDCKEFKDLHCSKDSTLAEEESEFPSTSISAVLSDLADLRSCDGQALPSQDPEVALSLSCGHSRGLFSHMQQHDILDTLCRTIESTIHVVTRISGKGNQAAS

Cc1cccn2cc(CCNC(=O)CCl)nc12.Cl
inactive: USP34 -0.083 | USP36 -0.0485 | USP38 -0.247 | USP39 -0.319 | USP4 -0.12
